{
  "source": "PubChem BioAssay (Tox21)",
  "note": "Inconclusive results are not listed. Some structures have more than one record in an assay (separate samples or runs), and their calls can disagree. Calls of active or inactive are those of the source. Calls come from the whole dose curve. % is set by controls: 0 for no effect and ±100 for the full control effect; potency is the fitted concentration of half-maximal effect.",
  "data": [
    {"experiment": "p53 small molecule agonists, cell-based qHTS assay with human liver microsomes: qHTS cell viability counter screen (AID 1963579); note: nearly all actives have a fitted effect of over 45% in size", "conditions": "p53RE-bla HCT-116 viability, ATP luminescence, 16 h, HLM; series mostly up to 66 µM; activity change, negative = cytotoxicity: at the top concentration", "text": "National Center for Advancing Translational Sciences [NCATS]\nDivision of Preclinical Innovation [DPI]\nU.S. Environmental Protection Agency [EPA]\nNational Institutes of Environmental Health Sciences [NIEHS]\nNational Toxicology Program [NTP]\nU.S. Food and Drug Administration [FDA]\np53, a tumor suppressor protein, is activated following cellular insult, including DNA damage and other cellular stresses. The activation of p53 regulates cell fate by inducing DNA repair, cell cycle arrest, apoptosis, or cellular senescence. The activation of p53, therefore, is a good indicator of DNA damage and other cellular stresses. […] The activation of the reporter gene under culture conditions can be detected by fluorescence intensity. This cell line was used to screen the Tox21 10K compound library in the condition of presence of human liver microsomes and to identify agonists that activate the p53 signaling pathway after in vitro metabolic activation (Ooka et al., Archive of Toxicology 96:1975-1987, 2022).\nTox21 Assay Protocol Summary:\nThe p53RE-bla cells were dispensed at 4,000cells/3ul/well in 1536-well black-clear bottom plates. After the assay plates were incubated at 37 C, 5% CO2 incubator for 5 hours, 23 nL of compounds dissolved in DMSO, positive controls or DMSO only was transferred to the assay plate. Following compound addition, 3 uL of human liver microsomes (XenoTech, Kansas City, KS) at final concentration of 0.5 mg/mL and 1uL of B-Nicotinamide adenine dinucleotide 2'-phosphate (NADPH) at final concentration of 0.5 mg/mL were transferred to the assay plate. The plates were incubated at 37 C for 16 hours. 1 uL of LiveBLAzer detection mixture was added to each well and the plates were incubated at room temperature in the dark for 2 h. Fluorescence intensity at 460 and 530 nm emission and 405 nm excitation were measured by an Envision plate reader. For cell viability readout that measures cytotoxicity, 4 ul/well of CellTiter-Glo reagent was added into the assay plates using a Flying Reagent Dispenser. After 30 min incubation at room temperature, the luminescence intensity in the plates was measured using a ViewLux plate reader.", "values": [
      {"smiles": "Cn1c(-c2ccccc2)cc(-c2ccccc2)[n+]1C", "Potency": "inactive"},
      {"smiles": "CCC(Cl)[N+](=O)[O-]", "note": "(stereo not given)", "activity change, negative = cytotoxicity": "4.13% (inactive)"},
      {"smiles": "Brc1ccc(Oc2cc(Br)c(Br)cc2Br)c(Br)c1", "Potency": "inactive"},
      {"smiles": "Oc1ccc(Cl)cc1Cl", "Potency": "inactive"},
      {"smiles": "Clc1cnc(Oc2ccc(Oc3ncc(Cl)cc3Cl)cc2)c(Cl)c1", "Potency": "inactive"},
      {"smiles": "CN(C)NC(=O)CCC(=O)O", "Potency": "inactive"},
      {"smiles": "O=C(CCN1CC1)OCC(CO)(COC(=O)CCN1CC1)COC(=O)CCN1CC1", "activity change, negative = cytotoxicity": "8.5% (inactive)"},
      {"smiles": "O=[N+]([O-])c1cccc(O)c1", "activity change, negative = cytotoxicity": "-4.9% (inactive)"},
      {"smiles": "CCOC(=O)c1cncn1C(C)c1ccccc1", "note": "(stereo not given)", "activity change, negative = cytotoxicity": "7.88% [at 30.3 µM] (inactive)"},
      {"smiles": "CCOC(=O)c1ccccc1S(=O)(=O)NC(=O)Nc1nc(Cl)cc(OC)n1", "activity change, negative = cytotoxicity": "-11.6% (inactive)"},
      {"smiles": "C=CC(=O)OCC(CC)CCCC", "note": "(stereo not given)", "Potency": "inactive"},
      {"smiles": "O=[N+]([O-])c1ccc([As](=O)(O)O)cc1", "Potency": "inactive"},
      {"smiles": "C=CCCC#N", "activity change, negative = cytotoxicity": "-5.4% (inactive)"},
      {"smiles": "c1ccc2c(c1)Nc1ccccc1S2", "Potency": "inactive"},
      {"smiles": "CN(C)C(=O)Cl", "activity change, negative = cytotoxicity": "2.5% (inactive)"},
      {"smiles": "N#CC(Cl)Cl", "activity change, negative = cytotoxicity": "-3.39% (inactive)"},
      {"smiles": "NC1(c2ccccc2)CCCCC1", "activity change, negative = cytotoxicity": "22.4% (inactive)"},
      {"smiles": "C=CC(=O)OC(C)(C)C", "activity change, negative = cytotoxicity": "-2.83% (inactive)"},
      {"smiles": "ClCCN1CCCC1", "activity change, negative = cytotoxicity": "-2.81% [at 30.3 µM] (inactive)"},
      {"smiles": "O=S(=O)(Cl)Cl", "activity change, negative = cytotoxicity": "-0.932% (inactive)"},
      {"smiles": "CC(=O)C=C(C)C", "Potency": "inactive"},
      {"smiles": "CCNc1nc(Cl)nc(NC(C)(C)C#N)n1", "Potency": "inactive"},
      {"smiles": "CC1(C)[C@H](C(=O)O[C@H](C#N)c2cccc(Oc3ccccc3)c2)[C@@H]1/C=C(\\Cl)C(F)(F)F", "Potency": "inactive"},
      {"smiles": "O=C(CCl)c1ccc(Cl)cc1Cl", "activity change, negative = cytotoxicity": "19.3% [at 30.3 µM] (inactive)"},
      {"smiles": "[O]=[Cr](=[O])([OH])[O][Cr](=[O])(=[O])[OH]", "Potency": "40.7 µM (active)"},
      {"smiles": "C=CCc1ccccc1O", "activity change, negative = cytotoxicity": "3.34% (inactive)"},
      {"smiles": "CN(C)C(=S)SSC(=S)N(C)C", "Potency": "inactive"},
      {"smiles": "C=CCCl", "activity change, negative = cytotoxicity": "-4.12% (inactive)"},
      {"smiles": "CCNc1nc(Cl)nc(NCC)n1", "Potency": "inactive"},
      {"smiles": "Clc1ccc(COC(Cn2ccnc2)c2ccc(Cl)cc2Cl)cc1", "note": "(stereo not given)", "Potency": "38 µM (active) and inactive"},
      {"smiles": "C=CCN1CC[C@]23CCCC[C@H]2[C@H]1Cc1ccc(O)cc13", "activity change, negative = cytotoxicity": "-9.79% [at 30.3 µM] (inactive)"},
      {"smiles": "CCC(C)Cl", "note": "(stereo not given)", "activity change, negative = cytotoxicity": "2.25% (inactive)"},
      {"smiles": "NC(=O)CCl", "activity change, negative = cytotoxicity": "-7.99% (inactive)"},
      {"smiles": "O=C(O)c1cc(Cl)ccc1Cl", "activity change, negative = cytotoxicity": "4.24% (inactive)"},
      {"smiles": "O=C(O)C1C(C(=O)O)C2(Cl)C(Cl)=C(Cl)C1(Cl)C2(Cl)Cl", "note": "(stereo not given)", "Potency": "inactive"},
      {"smiles": "O=C1CC(=O)NC(=O)N1", "activity change, negative = cytotoxicity": "13.4% (inactive)"},
      {"smiles": "COc1cc(OC)nc(Oc2cccc(Oc3nc(OC)cc(OC)n3)c2C(=O)O)n1", "activity change, negative = cytotoxicity": "-4.02% (inactive)"},
      {"smiles": "CCCCCCCCCCCCOS(=O)(=O)O", "Potency": "inactive"},
      {"smiles": "CCCC[N+]1(C)CCCC1", "Potency": "inactive"},
      {"smiles": "CC(C)OC(=O)Cc1ccccc1", "activity change, negative = cytotoxicity": "0.0758% (inactive)"}
    ]}
  ]
}
